From PubChem BioAssay AID1259421 (Broad Institute, 2018)
“And” between values parts separate entries of the source, which are not always exact repeats. Equal values may be shown once. The campaign covered roughly 6,400 compounds. About 610 (9.5%) were called active. No stated cut-off is given here; in the data, active means activity change below about -70%; inconclusive means no clear call, values can overlap the other calls; inactive means above that. What follows is part of a selection rich in actives, with near analogues and random picks from the rest. A structure can be active in one record and inactive in another.

Experiment: Toxoplasma gondii ME49Luc growth in HeLa cells, luciferase, no IFN-y, primary screen (AID 1259421)
Conditions: T. gondii ME49Luc in HeLa, 72 h, stronger effect = lower value, concentration not given here
For COc1ccc2oc(-c3ccccc3OC)cc(=O)c2c1, the activity change, negative = inhibition was 44.1% (inactive).
In the case of CC1(C)CC[C@]2(C(=O)O)CC[C@]3(C)C(=CCC4[C@@]5(C)CC[C@@H](O)C(C)(C)C5CC[C@]43C)C2C1 (stereo not given in full), the activity change, negative = inhibition was 10.1% (inactive).
For C/C=C1\NC(=O)[C@H]2CSSCCC=C[C@H](CC(=O)N[C@H](C(C)C)C(=O)N2)OC(=O)[C@H](C(C)C)NC1=O, the activity change, negative = inhibition was -80.8% (active).
For C[C@@H]1CN(CCCn2c3ccccc3c3ccccc32)C[C@H](C)N1, the activity change, negative = inhibition was 18.2% (inactive).
With COc1cc2c(cc1OC)C1Cc3ccc(OC)c(OC)c3CN1CC2 (stereo not given) the activity change, negative = inhibition was 8.53% (inactive).
For C[C@@H]1C(=O)O[C@H]2CC34[C@H]5C[C@@H](C(C)(C)C)[C@]36[C@@H](OC(=O)[C@@H]6O)O[C@@]4(C(=O)O5)[C@]21O (stereo not given in full), the activity change, negative = inhibition was 5.52% (inactive).
For CC(=O)[C@@]1(O)CCC2C3C[C@H](C)C4=CC(=O)C=CC4(C)[C@@]3(F)[C@@H](O)C[C@@]21C (stereo not given in full), the activity change, negative = inhibition was 10% (inactive) and 7.34% (inactive).
For C=C(C)[C@@H]1CC[C@]2(CO)CC[C@]3(C)[C@H](CC[C@@H]4[C@@]5(C)CC[C@H](O)C(C)(C)[C@@H]5CC[C@]43C)[C@@H]12, the activity change, negative = inhibition was 19.1% (inactive).
With COC(=O)C[C@](O)(CCCC(C)(C)O)C(=O)O[C@@H]1C(OC)=C[C@]23CCCN2CCc2cc4c(cc2[C@H]13)OCO4 the activity change, negative = inhibition was -83.4% (active) and -83.9% (active) and -85.7% (active).
For CC(C)CCOC(=O)c1ccc(N(C)C)cc1, the activity change, negative = inhibition was 67.6% (inactive).
With C[C@H](Oc1ccc(S(C)(=O)=O)cc1C(=O)N1CCN(c2ncc(C(F)(F)F)cc2F)CC1)C(F)(F)F the activity change, negative = inhibition was -27.8% (inactive).
For CO[C@H]1C[C@H]2CC[C@@H](C)[C@@](O)(O2)C(=O)C(=O)N2CCCC[C@H]2C(=O)O[C@H]([C@H](C)C[C@@H]2CC[C@H](OC(=O)C(C)(CO)CO)[C@H](OC)C2)CC(=O)[C@H](C)/C=C(\C)[C@@H](O)[C@@H](OC)C(=O)[C@H](C)C[C@H](C)/C=C/C=C/C=C/1C, the activity change, negative = inhibition was 9.08% (inactive).
For O=C(O[C@@H]1Cc2c(O)cc(O)cc2O[C@@H]1c1ccc(O)c(O)c1)c1cc(O)c(O)c(O)c1, the activity change, negative = inhibition was -0.0246% (inactive).
For COc1cc(Nc2c(C#N)cnc3cc(OCCCN4CCN(C)CC4)c(OC)cc23)c(Cl)cc1Cl, the activity change, negative = inhibition was -79.2% (active) and -77.5% (active).
With Nc1nnc(Sc2ncc([N+](=O)[O-])s2)s1 the activity change, negative = inhibition was 9.53% (inactive).
With CS(=O)(=O)N1CCN(Cc2cc3nc(-c4cccc5[nH]ncc45)nc(N4CCOCC4)c3s2)CC1 the activity change, negative = inhibition was -19.3% (inactive).
For CCCCC(CC)CN=C(N)NC(N)=NCCCCCCN=C(N)NC(N)=NCC(CC)CCCC (stereo not given), the activity change, negative = inhibition was -87.6% (active).
In the case of CC[C@@H]1C(=O)N(C)c2cnc(Nc3ccc(C(=O)NC4CCN(C)CC4)cc3OC)nc2N1C1CCCC1, the activity change, negative = inhibition was -62.8% (inactive).
With CC(C)c1nc(CN(C)C(=O)N[C@@H](CCN2CCOCC2)C(=O)N[C@H](CC[C@H](Cc2ccccc2)NC(=O)OCc2cncs2)Cc2ccccc2)cs1 the activity change, negative = inhibition was -16.7% (inactive).
With COc1ccc(NC(=O)c2ccc(C(=N)N(C)C)cc2)c(C(=O)Nc2ccc(Cl)cn2)c1 the activity change, negative = inhibition was -0.285% (inactive).
For CC1(C)CC(=O)c2c(C(F)(F)F)nn(-c3ccc(C(N)=O)c(NC4CCC(O)CC4)c3)c2C1 (stereo not given), the activity change, negative = inhibition was -81.9% (active).
For OCC1OC(n2cnc3c(NC4CCCC4)nc(Cl)nc32)C(O)C1O (stereo not given), the activity change, negative = inhibition was -5.92% (inactive).
In the case of N#Cc1c(N)nc(SCc2csc(-c3ccc(Cl)cc3)n2)c(C#N)c1-c1ccc(OCCO)cc1, the activity change, negative = inhibition was -62.2% (inactive).
In the case of Clc1ccc(-c2nc3sccn3c2/C=N/OCc2ccc(Cl)c(Cl)c2)cc1, the activity change, negative = inhibition was 27.7% (inactive) and 3.2% (inactive).
With CC(=O)N[C@H]1[C@H]([C@H](O)[C@H](O)CO)O[C@](O)(C(=O)O)C[C@@H]1O the activity change, negative = inhibition was 19.2% (inactive).
In the case of CCCCN(CCCC)C(=O)CN1C[C@H](c2ccc3c(c2)OCO3)[C@@H](C(=O)O)[C@@H]1c1ccc(OC)cc1, the activity change, negative = inhibition was 2.8% (inactive).
In the case of CC1(C)[C@@H](O)CC[C@]2(C)[C@H]3C(=O)C=C4[C@@H]5C[C@@](C)(C(=O)O)CC[C@]5(C)CC[C@@]4(C)[C@]3(C)CC[C@@H]12, the activity change, negative = inhibition was 6.44% (inactive).
In the case of COc1cc(O)c(C)c(O)c1, the activity change, negative = inhibition was 11% (inactive).
With Cn1[nH]c(=O)c(=O)[nH]c1=S the activity change, negative = inhibition was 14.6% (inactive).
For CN1C2CCC1CC(OC(=O)c1c[nH]c3ccccc13)C2 (stereo not given), the activity change, negative = inhibition was 2.23% (inactive).
For O/N=C/c1ccc(-c2ccc(O)c(F)c2)c(Cl)c1O, the activity change, negative = inhibition was -85.3% (active).
For Cc1ccc(C(=O)Nc2ccc(CN3CCN(C)CC3)c(C(F)(F)F)c2)cc1C#Cc1cnc2[nH]ncc2c1, the activity change, negative = inhibition was -89.3% (active).
With OC[C@H]1O[C@@H](n2cnc3c(NC4CCCC4)ncnc32)[C@H](O)[C@@H]1O the activity change, negative = inhibition was 13.5% (inactive).
For C=CC(=O)Nc1cccc(Nc2nc(Nc3ccc(N4CCN(C(C)=O)CC4)cc3OC)ncc2C(F)(F)F)c1, the activity change, negative = inhibition was 15.7% (inactive).
With CCCCC/C=C\C/C=C\CCCCCCCC(=O)NCCCC(=O)O the activity change, negative = inhibition was 8.14% (inactive).
For CC(=O)[C@H]1CCC2C3CC=C4C[C@@H](O)CC[C@]4(C)C3CC[C@@]21C (stereo not given in full), the activity change, negative = inhibition was 1.09% (inactive).
For C[C@H]1CC2C3CCC4=CC(=O)C=C[C@]4(C)[C@@]3(F)[C@@H](O)C[C@]2(C)[C@@]1(O)C(=O)COP(=O)(O)O (stereo not given in full), the activity change, negative = inhibition was -6.5% (inactive).
In the case of O=C(O)CCC(=O)O, the activity change, negative = inhibition was -23.1% (inactive).
For C[C@]12CCC(=O)C=C1[C@@H]1C[C@@H]1[C@H]1[C@@H]3[C@@H]4C[C@@H]4[C@@]4(CCC(=O)O4)[C@@]3(C)CC[C@@H]12, the activity change, negative = inhibition was -75.7% (active) and -36.5% (inactive).
With COC(=O)C1=C(C)NC(C)=C(C(=O)O[C@@H]2CCCN(Cc3ccccc3)C2)[C@@H]1c1cccc([N+](=O)[O-])c1 the activity change, negative = inhibition was 23.7% (inactive).
For O=C(Nc1cc(C(F)(F)F)cc(C(F)(F)F)c1)c1cc(Cl)ccc1O, the activity change, negative = inhibition was -83.9% (active).
For CC(=O)[C@H]1CCC2C3C[C@H](C)C4=CC(=O)CC[C@]4(C)C3[C@@H](O)C[C@@]21C (stereo not given in full), the activity change, negative = inhibition was -2.39% (inactive).
In the case of CC(=O)[C@@]12O[C@](C)(c3ccccc3)O[C@@H]1CC1C3CCC4=CC(=O)CC[C@]4(C)C3CC[C@@]12C (stereo not given in full), the activity change, negative = inhibition was -11.3% (inactive).
In the case of C=C1CC[C@H](O)C/C1=C/C=C1\CCC[C@]2(C)[C@@H]([C@H](C)CCCC(C)C)CC[C@@H]12, the activity change, negative = inhibition was -78.3% (active).
In the case of O=C(NOCC(O)CO)c1cc(Br)c(F)c(F)c1Nc1ccc(I)cc1F (stereo not given), the activity change, negative = inhibition was 8.99% (inactive).
